Experimental findings from PubChem BioAssay are described below.

A short description of test [1]: small molecules captured by biotinylated probe aFSTL3 – biochemical, small-molecule microarray, fluorescence 635/667, stem cell growth factor project, primary screen (AID 1064).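 Also: measures binding of the biotinylated anti-FSTL3 antibody to printed compounds.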 Conditions: higher = more signal.
The nature of test [2]: binders from COS7 lysate, DM2A8 probe, primary screen, torsin A project, cell lysate, small-molecule microarray, fluorescence 635/667 (AID 1065). Conditions: higher = more signal, COS7 lysate expressing mutant human TOR1A.
Test [3] in a line: small molecules captured by biotinylated probe aFGF2 – biochemical, small-molecule microarray, fluorescence 635/667, stem cell growth factor project, primary screen (AID 1067).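 Also: measures binding of biotinylated aFGF2 protein to printed compounds on slides; z-score merges feature fluorescence and signal-to-noise across triplicate slides.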 Conditions: higher = more signal.
Test [4] is described as follows: small molecules captured by biotinylated probe aFGF10 – biochemical, small-molecule microarray, fluorescence 635/667, stem cell growth factor project, primary screen (AID 1071).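 Also: score merges 667 nm spot intensity and signal to noise from triplicate slides.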 Conditions: higher = more signal.
Test [5] has as its target Neurogenic locus notch homolog protein 2 (Homo sapiens) (UniProt Q04721). Nature of the test: small molecules binding Notch2 protein – biochemical, small-molecule microarray, 635 nm fluorescence, stem cell growth factors, primary screen (AID 1073). Conditions: higher = more signal.
Test [6] deals with Pro-neuregulin-1, membrane-bound isoform (Homo sapiens) (UniProt Q02297). Nature of the test: small molecules binding neuregulin-1 protein – biochemical, small-molecule microarray, fluorescence 635/667, psychiatric disease protein project, primary screen (AID 1075).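 Also: score combines 667 nm spot fluorescence with signal to noise.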 Conditions: NRG1 binding, 635 nm fluorescence, higher = more signal.
Pro-neuregulin-1, membrane-bound isoform (Homo sapiens), sequence (Q02297 whole entry, looked up, the tested form may be a part, canonical isoform): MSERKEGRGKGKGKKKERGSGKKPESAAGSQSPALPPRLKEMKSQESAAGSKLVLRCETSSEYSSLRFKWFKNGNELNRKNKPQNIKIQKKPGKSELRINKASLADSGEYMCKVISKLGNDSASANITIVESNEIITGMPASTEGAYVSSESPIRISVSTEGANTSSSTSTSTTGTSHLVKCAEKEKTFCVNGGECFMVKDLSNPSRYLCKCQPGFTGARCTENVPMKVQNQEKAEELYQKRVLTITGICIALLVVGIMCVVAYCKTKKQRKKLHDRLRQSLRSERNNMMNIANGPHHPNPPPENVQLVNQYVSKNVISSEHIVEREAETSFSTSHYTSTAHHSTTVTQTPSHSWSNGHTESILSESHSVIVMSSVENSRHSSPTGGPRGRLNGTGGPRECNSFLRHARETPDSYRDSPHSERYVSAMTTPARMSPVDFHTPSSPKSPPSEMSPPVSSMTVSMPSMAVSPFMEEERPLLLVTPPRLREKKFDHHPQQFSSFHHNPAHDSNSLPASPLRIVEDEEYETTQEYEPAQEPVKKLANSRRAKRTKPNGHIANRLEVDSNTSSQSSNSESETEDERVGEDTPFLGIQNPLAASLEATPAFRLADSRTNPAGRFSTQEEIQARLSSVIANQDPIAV
Test [7] relates to Neuregulin-1 EGF-like domain. In words: small molecules binding NRG1 EGF domain – biochemical, small-molecule microarray, 635 nm fluorescence, primary screen (AID 1081).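 Also: binding of the protein to compounds printed on small-molecule microarray slides.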 Conditions: higher = more signal.
Test [8] is described as follows: FRG1 expression reporter modulators in myotubes – cell-based, C2C12 myotubes, firefly/Renilla luciferase, luminescence, FRG1 inhibition for FSHD, primary screen (AID 1084). Conditions: FRG1 promoter luciferase, higher = more signal, called active from +8 up or from −8 down.
Test [9] in a line: small molecules captured by biotinylated probe aFST – biochemical, small-molecule microarray, fluorescence 635/667, stem cell growth factor project, primary screen (AID 1086).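 Also: score merges 667 nm fluorescence with signal-to-noise of each printed compound spot.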 Conditions: higher = more signal.
Test [10] is described as follows: binders of probe aHhip on microarray, primary screen, stem cell growth factor project, biochemical, small-molecule microarray, fluorescence 635/667 (AID 1087).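 Also: score merges spot fluorescence at 667nm with spot signal to noise ratio.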 Conditions: higher = more signal.

Each structure is given as a SMILES string. The source made the active and inactive calls.

Neurogenic locus notch homolog protein 2 (Homo sapiens), sequence (Q04721 whole entry, looked up, canonical isoform): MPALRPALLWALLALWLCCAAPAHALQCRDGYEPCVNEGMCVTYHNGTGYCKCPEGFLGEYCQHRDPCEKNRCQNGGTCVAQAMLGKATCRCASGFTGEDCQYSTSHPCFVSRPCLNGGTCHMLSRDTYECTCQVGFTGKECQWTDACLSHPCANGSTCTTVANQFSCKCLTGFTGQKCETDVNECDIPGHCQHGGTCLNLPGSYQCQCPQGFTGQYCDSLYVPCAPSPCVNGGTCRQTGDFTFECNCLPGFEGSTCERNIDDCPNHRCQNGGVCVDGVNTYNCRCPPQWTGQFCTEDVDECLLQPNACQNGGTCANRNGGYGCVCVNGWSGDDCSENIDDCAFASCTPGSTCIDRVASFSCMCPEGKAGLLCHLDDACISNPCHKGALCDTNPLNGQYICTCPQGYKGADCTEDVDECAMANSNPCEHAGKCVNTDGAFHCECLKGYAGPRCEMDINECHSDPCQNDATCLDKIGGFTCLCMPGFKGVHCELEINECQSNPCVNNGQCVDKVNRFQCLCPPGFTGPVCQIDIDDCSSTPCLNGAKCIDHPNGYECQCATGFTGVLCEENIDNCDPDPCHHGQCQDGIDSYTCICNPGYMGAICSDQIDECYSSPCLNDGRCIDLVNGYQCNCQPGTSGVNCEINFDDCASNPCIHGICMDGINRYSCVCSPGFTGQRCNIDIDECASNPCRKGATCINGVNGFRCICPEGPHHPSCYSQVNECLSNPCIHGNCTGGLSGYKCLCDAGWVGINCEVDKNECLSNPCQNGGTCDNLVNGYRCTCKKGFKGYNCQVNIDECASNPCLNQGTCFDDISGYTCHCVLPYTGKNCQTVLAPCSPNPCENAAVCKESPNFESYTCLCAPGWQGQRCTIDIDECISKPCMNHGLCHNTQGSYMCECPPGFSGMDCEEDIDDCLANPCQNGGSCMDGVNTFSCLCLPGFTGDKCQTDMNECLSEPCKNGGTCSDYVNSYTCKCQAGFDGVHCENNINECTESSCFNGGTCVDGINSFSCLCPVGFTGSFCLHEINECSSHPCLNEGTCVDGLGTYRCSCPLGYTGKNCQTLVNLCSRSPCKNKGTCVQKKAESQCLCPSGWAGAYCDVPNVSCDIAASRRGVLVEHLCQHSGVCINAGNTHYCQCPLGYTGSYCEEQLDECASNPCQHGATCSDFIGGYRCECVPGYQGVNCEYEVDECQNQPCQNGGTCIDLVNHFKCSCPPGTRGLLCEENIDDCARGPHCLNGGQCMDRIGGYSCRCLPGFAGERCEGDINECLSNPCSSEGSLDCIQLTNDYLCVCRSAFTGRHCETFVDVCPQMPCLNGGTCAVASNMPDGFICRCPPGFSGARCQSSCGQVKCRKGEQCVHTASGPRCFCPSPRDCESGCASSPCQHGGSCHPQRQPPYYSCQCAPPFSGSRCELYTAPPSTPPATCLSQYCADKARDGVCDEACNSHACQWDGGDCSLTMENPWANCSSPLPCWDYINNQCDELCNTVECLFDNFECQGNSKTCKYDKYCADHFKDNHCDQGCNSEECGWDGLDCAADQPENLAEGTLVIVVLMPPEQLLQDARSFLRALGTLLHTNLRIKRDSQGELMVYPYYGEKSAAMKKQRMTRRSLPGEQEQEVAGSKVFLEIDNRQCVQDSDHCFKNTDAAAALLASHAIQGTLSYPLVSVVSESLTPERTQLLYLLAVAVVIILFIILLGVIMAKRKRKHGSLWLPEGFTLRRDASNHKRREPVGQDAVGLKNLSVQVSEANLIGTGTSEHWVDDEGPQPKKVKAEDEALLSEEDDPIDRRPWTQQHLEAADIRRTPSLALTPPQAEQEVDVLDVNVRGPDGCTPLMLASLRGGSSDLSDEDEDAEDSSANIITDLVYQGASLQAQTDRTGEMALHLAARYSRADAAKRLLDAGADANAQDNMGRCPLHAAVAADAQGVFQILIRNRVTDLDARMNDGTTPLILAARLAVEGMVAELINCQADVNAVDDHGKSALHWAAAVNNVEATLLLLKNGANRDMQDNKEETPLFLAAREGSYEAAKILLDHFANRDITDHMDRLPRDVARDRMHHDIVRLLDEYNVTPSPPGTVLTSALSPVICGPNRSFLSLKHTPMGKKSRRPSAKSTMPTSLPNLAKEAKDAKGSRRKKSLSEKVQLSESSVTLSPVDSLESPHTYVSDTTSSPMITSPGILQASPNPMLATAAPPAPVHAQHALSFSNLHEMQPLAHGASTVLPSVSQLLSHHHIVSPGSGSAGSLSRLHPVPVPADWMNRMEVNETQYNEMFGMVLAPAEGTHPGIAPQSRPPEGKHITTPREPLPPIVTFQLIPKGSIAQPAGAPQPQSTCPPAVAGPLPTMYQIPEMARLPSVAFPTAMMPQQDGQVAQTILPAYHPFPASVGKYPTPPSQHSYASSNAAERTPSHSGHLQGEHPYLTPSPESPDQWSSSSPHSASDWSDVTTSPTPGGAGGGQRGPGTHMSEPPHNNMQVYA

Regarding `C=C(C)[C@@H]1CC=C(C(O)C2C=CC3C(=O)NC(=O)C3N2Nc2ccccn2)CC1` (stereo not given in full), the composite z-score in test [1] is 0.541; in test [2], 1.27; in test [3], 0.0127; in test [4], 1.07; in [5], 1.61; in test [6], 1.36. Also, the composite z-score is 1.35 in test [7], 1.5 in test [9] and 0.0524 in [10]. The z-score in test [8] is 1.65 (inactive).
Take `C[N+](C)(C)CCCC[C@@H]1NC(=O)[C@H]2C[C@@H](C(=O)NCc3ccc(F)cc3)[C@@H](c3cccc(OCCO)c3)N2C1=O`: the composite z-score in test [1] was 0.466; in test [2], 1.02; in test [3], -0.149; in test [4], -0.579; in test [5], -0.607; in test [6] it was 0.594. Moreover, the composite z-score in [7] was found to be 1.22; in [9], 0.231; in test [10], 0.0176. Besides, in test [8], the z-score was 0.106 (inactive).
Regarding `NC(=O)NCC#Cc1ccc2c(c1)[C@]1(C(=O)N2)[C@H](C(=O)N2CCCCCCC2)[C@H]2C(=O)O[C@H](c3ccccc3)[C@H](c3ccccc3)N2[C@@H]1c1ccccc1OCCO`, the composite z-score in test [1] was found to be 3.86; in test [2] it was 2.03; in [3], 0.876; in test [4], 0.921; in test [5], 1.43; in test [6], 1.92. Moreover, the composite z-score in [7] amounted to 0.589; in test [9], 3.38; in test [10], 0.526. In test [8], the z-score is 0.423 (inactive).
`CCOC(=O)C[C@H]1[C@H](OC(=O)Cc2ccc3c(c2)OCO3)[C@@H](NC(=O)c2ccc3ccccc3c2)c2cc(OCCCO)ccc2N1C(=O)Cc1ccc(OC)cc1`: the composite z-score in [1] is -0.0089; in test [2], 0.237; in test [3], -0.0239; in [4] it was 0.546; in test [5], 0.947; in test [6], 0.759. The composite z-score in test [7] is 0.358; in test [9] it was 0.533; in test [10], 0.0274. Further, the z-score in [8] was -1.63 (inactive).
For `CCOC(=O)C[C@H]1[C@H](OC(=O)c2ccccc2-c2ccccc2)[C@@H](NC(=O)C2CCCCC2)c2cc(OCCCO)ccc2N1C(=O)c1ccccc1`, the composite z-score in test [1] is -0.43; in test [2], 0.0236; in [3], -0.041; in [4], 0.687; in test [5] it was 0.797; in test [6] it was 0.0516. The composite z-score in test [7] is 0.652; in [9], 0.0322; in test [10] it was -0.0047. Further, in test [8], the z-score is 0.404 (inactive).
Consider `C=C(/C(=C/C[C@@H](OC(=O)c1ccncc1)c1ccc(CO)o1)c1cnc2ccccc2c1)C(C)C`, for which the composite z-score is 0.358 in [1]; 0.522 in test [2]; -0.0767 in test [3]; 1.02 in test [4]; 1.52 in test [5]; 1.15 in [6]. The values for the composite z-score in test [7], in [9] and in test [10] were 1.04, 0.398 and -0.0994, respectively. Besides, the z-score in test [8] is -0.493 (inactive).
As for `CO[C@H]1COC(=O)[C@H](C)NC(=O)CC=C[C@@H](C)[C@H](NS(=O)(=O)c2ccc(C)cc2)COC(=O)[C@@H](OCc2ccccc2)C=C[C@@H]1C`, the composite z-score in test [1] is -0.452; in [2], 0.148; in test [3] it was -0.183; in [4], -0.0799; in [5], -0.563; in [6], -0.157. Besides, the composite z-score in [7] was -0.477; in test [9], -0.234; in [10], -0.0237. Further, in [8], the z-score is -0.0584 (inactive).
Turning to `COc1cc2c(cc1OC)CN(C(=O)[C@H]1[C@@H]3C(=O)O[C@@H](c4ccccc4)[C@@H](c4ccccc4)N3[C@@H](c3ccccc3OCCO)[C@]13C(=O)Nc1ccc(C#CC4(O)CCCCCC4)cc13)CC2`, the composite z-score in [1] is -0.0648; in test [2] it was 0.705; in [3] it was 0.0605; in test [4], 1.01; in test [5], 1.1; in [6], 1.76. Also, the composite z-score worked out at 1.35 in test [7], 0.319 in test [9] and 0.245 in test [10]. Also, in test [8], the z-score was -2.24 (inactive).
As for `COc1ccc([Si](C)(C)[C@H]2[C@H](CCO)O[C@@]3(C(=O)N(Cc4ccccc4)c4ccc(N5C(=O)c6cccc7cccc5c67)cc43)[C@@H]2C)cc1`, the composite z-score in test [1] was 0.334; in test [2] it was -0.173; in test [3] it was -0.144; in test [4], 0.0626; in test [5], -0.0844; in test [6] it was 0.48. Moreover, the composite z-score in test [7] is 0.836; in [9], -0.268; in [10], 3.71. For the same compound, the z-score in test [8] is -1.3 (inactive).
`COc1ccc([Si](C)(C)[C@H]2[C@H](CC(=O)N3Cc4ccccc4C[C@H]3CO)O[C@@]3(C(=O)N(Cc4cccc(N5CCOC5=O)c4)c4ccccc43)[C@@H]2C)cc1`: the composite z-score is 0.0766 in [1]; 0.882 in [2]; -0.128 in [3]; 0.157 in test [4]; 0.123 in test [5]; 0.676 in [6]. Also, the figures for the composite z-score in test [7], in [9] and in test [10] were 0.95, 0.158 and -0.264, respectively. Moreover, the z-score in [8] was -2.72 (inactive).
On to `C=C[C@H](OC)[C@@H](OC(=O)Nc1ccc(SC)cc1)c1ccc(OC)c(O)c1`, for which the composite z-score was 0.687 in test [1]; -0.368 in test [2]; -0.141 in test [3]; -0.748 in test [4]; -0.708 in test [5]; -0.231 in test [6]. Besides, the composite z-score in test [7] was 0.164; in [9], -0.595; in test [10], -0.0994. Also, in test [8], the z-score was 1.2 (inactive).
